# Source: PubChem
# NFkB transloc inh – blocks IL-1B driven NFkB nuclear translocation in HUVEC cells; inhibition, % at 2 µM; AID 796; HUVEC IL-1B NFkB p65 nuclear translocation imaging; hit rate 0.43% among 94,000;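 active means inhibition above about 30% together with a positive call from visual inspection of the well image, limit read from the data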;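 further: nuclear over cytoplasmic p65 intensity ratio measured by imaging; 0% = IL-1B stimulated DMSO wells and 100% = unstimulated DMSO wells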
# IL1B cytotox – toxic to HUVEC cells under IL-1B stimulation | HUVEC cell count loss, Hoechst imaging, IL-1B stimulated | AID 845 | hit rate 0.41% among 94,000 | cell count reduction, % at 2 µM;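 active means cell count reduction more than 3 SD above the screen-wide mean, cut at about 70% in these data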;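 further: normalized per plate to untreated control cells as the no-loss baseline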
# sEH inhibitor – blocks human soluble epoxide hydrolase activity; recombinant human sEH enzymatic activity assay; hit rate 0.34% among 91,000; P34913; inhibition, % at 2 µM; in the data active means inhibition above about 80%
# Cav32 inh – blocks human Cav3.2 T-type calcium channel; O95180; Cav3.2-expressing cells, Fluo-4 calcium fluorescence FDSS; stronger effect = lower value; B-score at 10 µM; hit rate 4% among 100,000; AID 449739;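 active means single-dose well whose peak fluorescence ratio is a statistical outlier from its plate by either plate-standardised score or position-corrected B-score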
# sEH act – increases human soluble epoxide hydrolase activity. P34913. purified human sEH enzymatic activity, activator screen. activation, % at 2 µM. hit rate 0.04% among 91,000. AID 717; in the data active means activation above about 37%
# NFkB transloc pot – enhances IL-1B driven NFkB nuclear translocation; HUVEC IL-1B NFkB p65 nuclear translocation imaging; activation, % at 2 µM; hit rate 0.3% among 94,000; AID 819;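 active means activation above 40%, about the mean plus 3 SD, also judged a hit on visual image review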;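 further: percent activation is computed from the nuclear over cytoplasmic p65 intensity ratio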
# Starred values were filed as active, the others as inactive; · = not tested or not shown. Sampled rows, rich in hits. Any-hit rate of the full collection: about 4.6%.
SMILES,NFkB transloc inh,IL1B cytotox,sEH inhibitor,Cav32 inh,sEH act,NFkB transloc pot
O=C(O)CCC(=O)Nc1ccc(C(=O)N2CCCCC2)cc1,-1,88*,2,·,-2,1
Cc1cccc(C(=O)O/N=C(\N)Cc2ccc([N+](=O)[O-])cc2)c1,-4,5,7,-4.5*,-8,4
Cc1c(C(=O)NCCC2=CCCCC2)oc2ccc(S(=O)(=O)N3CCC4(CC3)OCCO4)cc12,8,4,-8,-5.6*,8,-8
CCOC(=O)c1[nH]c(C)c(C(=O)Nc2cc(OC)ccc2OC)c1C,30*,80*,-10,·,10,-30
O=C(Nc1ccc(-c2nnc3n2CCCCC3)cc1)c1cnccn1,-2,-102,12,·,-14,2
COc1cc(-c2cc3nc(C)c(C)c(=O)n3[nH]2)cc(OC)c1OC,-20,0,8,-0.23,-9,20
C(=N\n1cnnc1)/c1ccc2ncccc2c1,10,7,10,-2.4,-10,-10
CC(C)=CCSc1nnc([C@@H](NC(=O)OC(C)(C)C)C(C)C)o1,11,-3,-12,-2.9*,10,-11
COc1ccc(OCc2nc(C#N)c(N3CCN(c4ccc(OC)cc4)CC3)o2)cc1,-29,10,-7,-4.5*,7,29
CN(C)S(=O)(=O)c1ccc2c(c1)nc(CCC(=O)NCC1CCCCC1)n2C,6,-5,41,0.77,-39,-6
Cc1ccccc1CNC(=O)c1ccc(CSCc2ccccc2)cc1,3,2,66,-5.9*,-65,-3
CCCCOC(=O)Nc1cc(OC)c(Cl)cc1OC,·,·,·,-2.5*,·,·
COc1ccc(-n2ccsc2=S)cc1,14,-6,-5,0.23,3,-13
Cc1cc(C)c(S(=O)(=O)c2ccccc2)c(OC(=O)c2c(Cl)cccc2Cl)n1,·,·,5,-4.6*,-3,·
O=C(CSc1nnc(Cc2cc(=O)[nH]c(=O)[nH]2)n1-c1ccccc1)NCC1CCCO1 (centres undefined),15,93*,-1,-0.096,2,-15
Nc1c(C(=O)Nc2ccccc2)sc2nc3c(c(-c4ccco4)c12)CCCC3,6,-10,-2,-2.1,1,-6
CC1CCN(CC(=O)N2CCCc3c2c(=O)oc2ccc(OCc4ccccc4)cc32)CC1,-6,-9,-16,0.58,16,11
C/C=C(\C)C(=O)NCCN1C2=NC[C@H](C)N2C[C@@H]1Cc1ccc(OC)cc1,·,·,·,0.69,·,·
Cc1nn2c(-c3ccco3)nnc2c2ccccc12,4,-45,1,1.3,-4,-4
O=C(CN1CCN(c2ccccn2)CC1)Nc1ccc(Cl)c(C(F)(F)F)c1,-10,25,4,-0.27,-4,10
Cc1[nH]c(=O)[nH]c(=O)c1CSc1nnc([C@@H](NC(=O)OC(C)(C)C)C(C)C)o1,0,-6,8,0.066,-9,0
CCOc1ccc(N2C(=O)CC(N3CCOCC3)C2=O)cc1 (centres undefined),·,·,·,1.4,·,·
Cc1c(C(=O)NCc2ccc3c(c2)OCO3)oc2ccccc12,-18,-19,-8,-5.6*,10,18
C=CCn1c(COc2ccccc2)nnc1SCc1ccc(C#N)cc1,-5,-26,-11,-0.0007,8,5
COc1ccc(Cc2nc(C(=O)Nc3ccc(OC)cc3)cs2)cc1,8,-19,19,-1.7,-18,-10
SMILES,NFkB transloc inh,IL1B cytotox,sEH inhibitor,Cav32 inh,sEH act,NFkB transloc pot
O=C(COc1ccc(S(=O)(=O)N2CCCC2)cc1Cl)Nc1ccc2c(c1)OCO2,4,5,14,0.44,-16,-4
Cn1cccc1Cc1nnc(SCC(=O)Nc2ccccc2)n1-c1ccc(F)cc1,·,·,·,-7.7*,·,·
c1cncc(-c2cccnc2)c1,-25,-68,-5,0.11,7,27
OCCSc1ncnc2c1oc1ccccc12,32*,-10,3,-1.2,-2,-32
O=C(OCc1nc2ccccc2s1)c1cccs1,-23,-106,-10,-5.2*,5,23
O=C1c2cccnc2C(=O)N1Cc1ccco1,·,·,·,-2.3,·,·
